According to PubChem BioAssay (EPA / NIEHS):
Activity calls are given as the source filed them. How the source made its calls: active means hit-call score of the fitted dose curve at least 0.9, where 1 is the maximum; inactive means score below 0.9.

Tests used:
Conditions in all cases: mRNA level, 48 h; actives raise or lower the signal
[1] = read-out: matrix metalloproteinase-3 (MMP3), MMP3 (gene 4314); assay: LTEA_HepaRG_MMP3: Life Technologies and Expression Analysis (LTEA) Assay for matrix metalloproteinase-3 (MMP3) using HepaRG (AID 2283519)
Outline: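 Fluidigm-based TaqMan qRT-PCR, normalized to ACTB, GAPDH and POLR2A and fitted bidirectionally versus 0.5% DMSO, measured transcript levels. Treatment: duplicate 48 h exposures of HepaRG cells, ~100,000/well, to eight half-log concentrations topping at 100 uM.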

[2] = read-out: Paternally Expressed 10 (PEG10), PEG10 (gene 23089); assay: LTEA_HepaRG_PEG10: Life Technologies and Expression Analysis (LTEA) Assay for Paternally Expressed 10 (PEG10) using HepaRG (AID 2283520);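 on AC50: PEG10 transcript by qRT-PCR normalised to ACTB GAPDH and POLR2A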
Outline: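 After 48 h exposure of differentiated HepaRG cells (0.5% DMSO vehicle, eight concentrations up to 100 uM, duplicates), PEG10 mRNA was measured by TaqMan qRT-PCR. Values were normalised to endogenous control genes and analysed bidirectionally against vehicle.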

[3] = read-out: Nuclear factor NF-kappa-B p105 subunit (Homo sapiens) (UniProt P19838); assay: LTEA_HepaRG_NFKB1: Life Technologies and Expression Analysis (LTEA) Assay for Nuclear Factor Kappa B Subunit 1 (NFKB1) using HepaRG (AID 2283521)
Outline: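 Differentiated human HepaRG cells were exposed for 48 h in serum-free induction medium to eight concentrations (top 100 uM, half-log steps, 0.5% DMSO), in duplicate. NFKB1 mRNA was measured by TaqMan qRT-PCR, normalized to ACTB/GAPDH/POLR2A, and fitted bidirectionally against DMSO.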

[4] = read-out: Protein phosphatase 2A (PPP2R4), PTPA (gene 5524); assay: LTEA_HepaRG_PPP2R4: Life Technologies and Expression Analysis (LTEA) Assay for Protein phosphatase 2A (PPP2R4) using HepaRG (AID 2283522)
Outline: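 Using HepaRG cultures maintained in 0.5% DMSO, chemicals are tested 48 h at up to 100 uM in duplicate. Induction or suppression of PPP2R4 mRNA, measured by qRT-PCR, is fitted bidirectionally against the vehicle baseline.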

[5] = read-out: Phosphatase and tensin (PTEN), PTEN (gene 5728); assay: LTEA_HepaRG_PTEN: Life Technologies and Expression Analysis (LTEA) Assay for Phosphatase and tensin (PTEN) using HepaRG (AID 2283523)
Outline: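 Read-out: TaqMan qRT-PCR of PTEN transcript, normalized to three housekeeping genes, fitted in both directions against 0.5% DMSO. Differentiated human HepaRG cultures received chemicals for 48 h, eight-point half-log series topping at 100 uM.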

[6] = read-out: solute carrier (SLC22A1), SLC22A1 (gene 6580); assay: LTEA_HepaRG_SLC22A1: Life Technologies and Expression Analysis (LTEA) Assay for solute carrier (SLC22A1) using HepaRG (AID 2283524)
Outline: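 Transcript level of SLC22A1 quantified by qRT-PCR (normalized to three housekeeping genes) after 48 h chemical exposure of HepaRG cells, eight concentrations up to 100 µM, half-log steps, 0.5% DMSO vehicle. Gain or loss relative to DMSO fitted bidirectionally.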

[7] = read-out: Pyruvate Dehydrogenase Kinase 4 (PDK4), PDK4 (gene 5166); assay: LTEA_HepaRG_PDK4: Life Technologies and Expression Analysis (LTEA) Assay for Pyruvate Dehydrogenase Kinase 4 (PDK4) using HepaRG (AID 2283525)
Outline: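 Readout is qRT-PCR of PDK4 transcript, normalized to three housekeeping genes, with bidirectional fitting against 0.5% DMSO vehicle. Differentiated HepaRG cells were treated 48 h in serum-free induction medium, duplicate wells, eight-point half-log series topping at 100 uM.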

[8] = read-out: NAD(P)H dehydrogenase [quinone] 1 (NQO1), NQO1 (gene 1728); assay: LTEA_HepaRG_NQO1: Life Technologies and Expression Analysis (LTEA) Assay for NAD(P)H dehydrogenase [quinone] 1 (NQO1) using HepaRG (AID 2283526)
Outline: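 In this assay, gene expression is read by qRT-PCR after 48 h exposure of HepaRG cells to eight concentrations (max 100 uM, half-log) in 0.5% DMSO. Each chemical runs in duplicate, and activity is scored relative to vehicle.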

[9] = read-out: Nuclear factor erythroid 2-related factor 2 (Homo sapiens) (UniProt Q16236); assay: LTEA_HepaRG_NFE2L2: Life Technologies and Expression Analysis (LTEA) Assay for Nuclear factor erythroid 2-related factor 2 (NFE2L2) Transcription Factor using HepaRG (AID 2283527);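 further: TaqMan qRT-PCR transcript level normalised to ACTB GAPDH and POLR2A housekeeping genes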
Outline: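 NFE2L2 transcript level was read by qRT-PCR (housekeeping ACTB/GAPDH/POLR2A normalisation) after 48 h chemical treatment of HepaRG in serum-free induction medium. Duplicate 8-point half-log curves, top 100 uM, 0.5% DMSO vehicle; up- or down-regulation fitted against vehicle.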

[10] = read-out: succinate dehydrogenase complex iron sulfur subunit B (SDHB), SDHB (gene 6390); assay: LTEA_HepaRG_SDHB: Life Technologies and Expression Analysis (LTEA) Assay for succinate dehydrogenase complex iron sulfur subunit B (SDHB) using HepaRG (AID 2283528)
Outline: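 HepaRG, 48 h exposure, 8-pt half-log series from 100 uM in 0.5% DMSO, duplicates. Readout: SDHB mRNA by Fluidigm qRT-PCR vs housekeeping genes; bidirectional fit relative to DMSO.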

[11] = read-out: Signal transducer and activator of transcription 3 (Homo sapiens) (UniProt P40763); assay: LTEA_HepaRG_STAT3: Life Technologies and Expression Analysis (LTEA) Assay for Signal transducer and activator of transcription (STAT3) using HepaRG (AID 2283529)
Outline: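 STAT3 transcript quantified by qRT-PCR against three housekeeping genes (ACTB, GAPDH, POLR2A), fitted both directions relative to DMSO. HepaRG cultures exposed 48 h to eight half-log concentrations, top 100 uM, 0.5% DMSO, serum-free induction medium.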

[12] = read-out: solute carrier (SLCO1B1), SLCO1B1 (gene 10599); assay: LTEA_HepaRG_SLCO1B1: Life Technologies and Expression Analysis (LTEA) Assay for solute carrier (SLCO1B1) using HepaRG (AID 2283530)
Outline: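 SLCO1B1 transcript levels were quantified by TaqMan qRT-PCR using three housekeeping genes for normalization. This followed 48 h chemical exposure (100 uM top, half-log, 8 points, 0.5% DMSO) of HepaRG liver cells, with gain or loss fitted relative to DMSO.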

[13] = read-out: sulfotransferase 2A1 (SULT2A1), SULT2A1 (gene 6822); assay: LTEA_HepaRG_SULT2A1: Life Technologies and Expression Analysis (LTEA) Assay for sulfotransferase 2A1 (SULT2A1) using HepaRG (AID 2283531)
Outline: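 Expression change of SULT2A1, by qRT-PCR with three housekeeping-gene normalization, was scored bidirectionally versus DMSO. Cells: differentiated HepaRG, dosed in duplicate for 48 h across 8 points, highest 100 µM, half-log dilution, 0.5% DMSO.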

[14] = read-out: Transforming Growth Factor (TGFA), TGFA (gene 7039); assay: LTEA_HepaRG_TGFA: Life Technologies and Expression Analysis (LTEA) Assay for Transforming Growth Factor (TGFA) using HepaRG (AID 2283532)
Outline: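 TGFA transcript quantified by qRT-PCR (Fluidigm arrays) against three housekeeping genes, after 48 hours chemical treatment of HepaRG cells. Top concentration 100 uM with half-log dilutions, 8 points, duplicates, 0.5% DMSO.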

[15] = read-out: Transforming Growth Factor (TGFB1), TGFB1 (gene 7040); assay: LTEA_HepaRG_TGFB1: Life Technologies and Expression Analysis (LTEA) Assay for Transforming Growth Factor (TGFB1) Transporter using HepaRG (AID 2283533)
Outline: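 TGFB1 transcript measured by qRT-PCR with normalisation to three housekeeping genes (ACTB, GAPDH, POLR2A); human HepaRG line treated in duplicate for 48 hr with an 8-point series topping at 100 uM, 0.5% DMSO vehicle, bidirectionally fitted.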

TIMP1, TIMP1 (gene 7076) = assay: LTEA_HepaRG_TIMP1: Life Technologies and Expression Analysis (LTEA) Assay for TIMP1 using HepaRG (AID 2283534);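 on outcome: TaqMan qRT-PCR signal normalized to ACTB GAPDH and POLR2A housekeeping genes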
Outline: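 Bidirectional change in TIMP1 transcript versus 0.5% DMSO, measured by TaqMan qRT-PCR with three housekeeping genes for normalization. HepaRG human liver cells dosed 48 h in duplicate, top concentration 100 uM with half-log dilutions.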

[16] = read-out: Tumor necrosis factor receptor 1 (TNFRSF1A), TNFRSF1A (gene 7132); assay: LTEA_HepaRG_TNFRSF1A: Life Technologies and Expression Analysis (LTEA) Assay for Tumor necrosis factor receptor 1 (TNFRSF1A) using HepaRG (AID 2283535)
Outline: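 mRNA measured by qRT-PCR (TaqMan, Fluidigm arrays) against ACTB/GAPDH/POLR2A housekeepers after 48 h chemical exposure of HepaRG cells. Top concentration 100 uM, half-log 8-point series, duplicates; vehicle 0.5% DMSO, both fit directions.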

[17] = read-out: Thyroid Hormone Responsive (THRSP), THRSP (gene 7069); assay: LTEA_HepaRG_THRSP: Life Technologies and Expression Analysis (LTEA) Assay for Thyroid Hormone Responsive (THRSP) using HepaRG (AID 2283536)
Outline: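 THRSP transcript quantified by Fluidigm qRT-PCR against three housekeeping genes after 48 h chemical exposure of HepaRG cells in serum-free induction medium; eight-point half-log series, top 100 uM, 0.5% DMSO vehicle, duplicate wells.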

[18] = read-out: Cellular tumor antigen p53 (Homo sapiens) (UniProt P04637); assay: LTEA_HepaRG_TP53: Life Technologies and Expression Analysis (LTEA) Assay for Tumor Protein P53 (TP53) using HepaRG (AID 2283537)
Outline: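 HepaRG, 48 h exposure, top 100 uM, half-log 8-point, 0.5% DMSO vehicle, duplicates. Read: TP53 mRNA by TaqMan qRT-PCR, normalised to ACTB/GAPDH/POLR2A; bidirectional fit vs DMSO.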

[19] = read-out: UDP glucuronosyltransferase (UGT1A1), UGT1A1 (gene 54658); assay: LTEA_HepaRG_UGT1A1: Life Technologies and Expression Analysis (LTEA) Assay for UDP glucuronosyltransferase (UGT1A1) using HepaRG (AID 2283538)
Outline: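 mRNA induction or loss of UGT1A1, by TaqMan qRT-PCR, in duplicate HepaRG wells after 48 h exposure to half-log dilutions topping at 100 uM; DMSO (0.5%) served as baseline.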

Nuclear factor erythroid 2-related factor 2 (Homo sapiens), sequence (Q16236 whole entry, looked up): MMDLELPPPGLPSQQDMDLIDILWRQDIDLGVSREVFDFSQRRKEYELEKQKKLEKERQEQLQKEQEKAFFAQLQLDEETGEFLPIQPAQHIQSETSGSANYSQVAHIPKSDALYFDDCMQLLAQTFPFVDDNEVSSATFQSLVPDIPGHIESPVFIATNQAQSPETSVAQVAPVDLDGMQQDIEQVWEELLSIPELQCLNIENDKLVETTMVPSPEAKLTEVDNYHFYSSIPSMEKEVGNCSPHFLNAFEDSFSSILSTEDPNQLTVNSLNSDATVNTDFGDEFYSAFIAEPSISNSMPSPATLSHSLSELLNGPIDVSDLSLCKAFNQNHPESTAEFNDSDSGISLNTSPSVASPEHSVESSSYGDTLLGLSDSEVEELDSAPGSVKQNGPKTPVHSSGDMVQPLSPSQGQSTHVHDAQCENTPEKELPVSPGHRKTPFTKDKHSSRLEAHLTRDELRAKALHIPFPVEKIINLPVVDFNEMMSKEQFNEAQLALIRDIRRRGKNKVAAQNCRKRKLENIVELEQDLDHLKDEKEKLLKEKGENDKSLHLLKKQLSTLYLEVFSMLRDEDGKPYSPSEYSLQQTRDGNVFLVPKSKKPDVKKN
Nuclear factor NF-kappa-B p105 subunit (Homo sapiens), sequence (P19838 whole entry, looked up): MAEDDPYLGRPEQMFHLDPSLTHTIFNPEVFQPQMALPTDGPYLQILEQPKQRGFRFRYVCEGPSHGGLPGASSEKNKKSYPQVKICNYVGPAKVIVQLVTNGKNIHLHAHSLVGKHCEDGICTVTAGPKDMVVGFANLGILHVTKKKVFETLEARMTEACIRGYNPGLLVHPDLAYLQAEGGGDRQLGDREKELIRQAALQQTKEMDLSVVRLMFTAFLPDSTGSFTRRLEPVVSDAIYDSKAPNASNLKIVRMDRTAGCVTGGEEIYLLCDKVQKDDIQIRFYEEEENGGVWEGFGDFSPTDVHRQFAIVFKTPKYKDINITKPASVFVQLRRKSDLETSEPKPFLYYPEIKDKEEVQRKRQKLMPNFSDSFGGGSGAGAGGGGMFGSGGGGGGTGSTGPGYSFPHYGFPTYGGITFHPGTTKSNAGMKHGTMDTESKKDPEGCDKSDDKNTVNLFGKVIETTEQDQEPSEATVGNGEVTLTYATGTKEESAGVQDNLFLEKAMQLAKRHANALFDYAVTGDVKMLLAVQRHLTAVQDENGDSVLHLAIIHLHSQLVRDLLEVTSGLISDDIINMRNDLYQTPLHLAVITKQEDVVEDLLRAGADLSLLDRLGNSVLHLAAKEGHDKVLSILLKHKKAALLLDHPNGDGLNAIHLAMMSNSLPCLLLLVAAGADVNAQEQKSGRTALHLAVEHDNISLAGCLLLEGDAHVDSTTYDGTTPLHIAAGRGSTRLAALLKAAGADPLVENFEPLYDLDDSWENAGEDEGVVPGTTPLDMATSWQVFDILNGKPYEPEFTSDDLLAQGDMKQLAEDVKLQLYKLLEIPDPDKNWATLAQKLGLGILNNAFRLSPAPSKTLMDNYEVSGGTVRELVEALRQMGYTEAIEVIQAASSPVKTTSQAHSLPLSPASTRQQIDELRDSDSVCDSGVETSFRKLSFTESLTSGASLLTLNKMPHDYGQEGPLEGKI
Signal transducer and activator of transcription 3 (Homo sapiens), sequence (P40763 whole entry, looked up): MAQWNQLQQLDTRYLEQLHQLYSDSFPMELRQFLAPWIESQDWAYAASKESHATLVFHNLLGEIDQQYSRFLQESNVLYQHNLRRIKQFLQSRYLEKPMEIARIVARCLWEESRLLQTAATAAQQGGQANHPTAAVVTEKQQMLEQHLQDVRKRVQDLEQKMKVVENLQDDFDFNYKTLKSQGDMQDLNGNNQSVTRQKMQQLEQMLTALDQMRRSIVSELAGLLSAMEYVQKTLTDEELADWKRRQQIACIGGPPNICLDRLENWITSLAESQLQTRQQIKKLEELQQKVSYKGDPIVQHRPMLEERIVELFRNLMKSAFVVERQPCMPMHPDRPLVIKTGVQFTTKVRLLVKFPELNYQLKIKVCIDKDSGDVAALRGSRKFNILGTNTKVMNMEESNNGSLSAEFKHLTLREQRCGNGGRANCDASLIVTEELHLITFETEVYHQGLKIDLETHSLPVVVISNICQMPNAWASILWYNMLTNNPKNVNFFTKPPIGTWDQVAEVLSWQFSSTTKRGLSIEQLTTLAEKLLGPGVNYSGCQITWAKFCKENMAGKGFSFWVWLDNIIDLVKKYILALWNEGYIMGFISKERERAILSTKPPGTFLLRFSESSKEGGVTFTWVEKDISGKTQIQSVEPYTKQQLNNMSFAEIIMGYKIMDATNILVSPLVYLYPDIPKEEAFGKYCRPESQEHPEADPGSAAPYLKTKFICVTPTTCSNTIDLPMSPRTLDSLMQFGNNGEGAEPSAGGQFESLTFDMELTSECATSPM
Cellular tumor antigen p53 (Homo sapiens), sequence (P04637 whole entry, looked up): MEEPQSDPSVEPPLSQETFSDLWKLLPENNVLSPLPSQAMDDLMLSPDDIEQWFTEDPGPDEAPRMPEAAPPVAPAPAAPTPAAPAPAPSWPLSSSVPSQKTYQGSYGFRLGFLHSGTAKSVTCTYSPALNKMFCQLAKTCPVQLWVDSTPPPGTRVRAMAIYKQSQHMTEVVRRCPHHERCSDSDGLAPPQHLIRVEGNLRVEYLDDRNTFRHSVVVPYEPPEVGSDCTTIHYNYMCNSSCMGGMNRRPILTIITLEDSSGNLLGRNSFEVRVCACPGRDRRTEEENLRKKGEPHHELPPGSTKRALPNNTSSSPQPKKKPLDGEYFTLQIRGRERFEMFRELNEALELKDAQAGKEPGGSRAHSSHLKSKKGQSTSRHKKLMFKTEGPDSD

**Q.** Which results are given for `CCCCOCCOCCO`?
**A.** outcome [1]: inactive; outcome [2]: inactive; outcome [3]: inactive; outcome [4]: inactive; outcome [5]: inactive; outcome [6]: inactive; outcome [7]: inactive; outcome [8]: inactive; outcome [9]: inactive; outcome [10]: inactive; outcome [11]: inactive; outcome [12]: inactive; outcome [13]: inactive; outcome [14]: inactive; outcome [15]: inactive; outcome (TIMP1, TIMP1 (gene 7076)): inactive; outcome [16]: inactive; outcome [17]: inactive; outcome [18]: inactive; AC50 [19]: 50 µM (active)

**Q.** How did the outcome [1] turn out when `C=C(C)C(N)=O` was run?
**A.** inactive

**Q.** What about the outcome [2] of the same compound?
**A.** inactive

**Q.** What about the outcome [3] of the same compound?
**A.** inactive

**Q.** What about the outcome [4] of the same compound?
**A.** inactive

**Q.** And the outcome [5]?
**A.** inactive

**Q.** What about the outcome [6] of the same compound?
**A.** inactive

**Q.** What about the outcome [7] of the same compound?
**A.** inactive

**Q.** And the outcome [8]?
**A.** inactive

**Q.** And the outcome [9]?
**A.** inactive

**Q.** What about the outcome [10] of the same compound?
**A.** inactive

**Q.** And the outcome [11]?
**A.** inactive

**Q.** And the outcome [12]?
**A.** inactive

**Q.** What about the outcome [13] of the same compound?
**A.** inactive

**Q.** What about the outcome [14] of the same compound?
**A.** inactive

**Q.** What about the outcome [15] of the same compound?
**A.** inactive

**Q.** And the outcome (TIMP1, TIMP1 (gene 7076))?
**A.** inactive

**Q.** What about the outcome [16] of the same compound?
**A.** inactive

**Q.** And the outcome [17]?
**A.** inactive

**Q.** What about the outcome [18] of the same compound?
**A.** inactive

**Q.** What about the outcome [19] of the same compound?
**A.** inactive

**Q.** Which results are given for `COC(=O)c1ccc(C(=O)OC)cc1`?
**A.** outcome [1]: inactive; outcome [2]: inactive; outcome [3]: inactive; outcome [4]: inactive; outcome [5]: inactive; outcome [6]: inactive; outcome [7]: inactive; outcome [8]: inactive; outcome [9]: inactive; outcome [10]: inactive; outcome [11]: inactive; outcome [12]: inactive; outcome [13]: inactive; outcome [14]: inactive; outcome [15]: inactive; outcome (TIMP1, TIMP1 (gene 7076)): inactive; outcome [16]: inactive; outcome [17]: inactive; outcome [18]: inactive; outcome [19]: inactive

**Q.** Which outcome [1] does the source give for `O=C(c1ccc(OCCN2CCCCC2)cc1)c1c(-c2ccc(O)cc2)sc2cc(O)ccc12` here?
**A.** inactive

**Q.** What about the AC50 [2] of the same compound?
**A.** 65.9 µM (active)

**Q.** What about the outcome [3] of the same compound?
**A.** inactive

**Q.** What about the AC50 [4] of the same compound?
**A.** 50 µM (active)

**Q.** And the AC50 [5]?
**A.** 77.9 µM (active)

**Q.** And the AC50 [6]?
**A.** 80 µM (active)

**Q.** What about the AC50 [7] of the same compound?
**A.** 50 µM (active)

**Q.** What about the outcome [8] of the same compound?
**A.** inactive

**Q.** What about the outcome [9] of the same compound?
**A.** inactive

**Q.** And the AC50 [10]?
**A.** 9.92 µM (active)

**Q.** What about the AC50 [11] of the same compound?
**A.** 50 µM (active)

**Q.** What about the AC50 [12] of the same compound?
**A.** 68.7 µM (active)

**Q.** What about the AC50 [13] of the same compound?
**A.** 50 µM (active)

**Q.** And the AC50 [14]?
**A.** 75.2 µM (active)

**Q.** What about the outcome [15] of the same compound?
**A.** inactive

**Q.** What about the AC50 (TIMP1, TIMP1 (gene 7076)) of the same compound?
**A.** 50 µM (active)

**Q.** What about the outcome [16] of the same compound?
**A.** inactive

**Q.** What about the outcome [17] of the same compound?
**A.** inactive

**Q.** And the outcome [18]?
**A.** inactive

**Q.** And the AC50 [19]?
**A.** 50 µM (active)
